Screens from PubChem.
This is one part of a sample in which hits are shown more often than they occur.
Dicer inh: inhibitors of Dicer pre-microRNA processing, primary screen, biochemical, cat-ELCCA, chemiluminescence. z-score at 25 µM. cat-ELCCA pre-miR-21 Dicer processing; active compounds read high. 47,000 compounds, 6% hits. Endoribonuclease Dicer (Homo sapiens), Q9UPY3; in the data active = z-score above about 3, passing the limit was not always enough;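 note: plate controls were vehicle for no effect and no enzyme for full effect; higher signal means more uncleaved substrate so more Dicer inhibition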
Starred values were filed as active, the others as inactive.

SMILES	Dicer inh
CC12C=CC(O1)C1C(=O)N(c3ccc(C(=O)O)cc3)C(=O)C12 (stereo not drawn)	-0.17
COC(=O)c1sccc1N/C=C(\C#N)S(C)(=O)=O	-1.6
CN(/N=C/c1ccc(Cl)cc1Cl)c1ncc(C(F)(F)F)cc1Cl	1.7
O=C(Nc1c(C(=O)c2ccc(Br)cc2)oc2ccccc12)c1ccco1	-1
Cc1csc2ncnc(Sc3ccccc3NS(=O)(=O)c3ccc(F)cc3)c12	-0.63
COCCNC(=O)c1nn2c(c1Cl)NC(c1ccc(Br)cc1)CC2C(F)(F)F (stereo not drawn)	2.7
O=c1nc(N2CCOCC2)nc(Nc2ccccc2)[nH]1	8.3*
Cc1ccc(N2C(=O)C3CN=NC3(C)C2=O)cc1 (stereo not drawn)	1.8
O=C(Oc1ccccc1)OC1CCS(=O)(=O)C1 (stereo not drawn)	4*
CCSCCOC(=O)C1=C(C)NC2=C(C(=O)CCC2)C1c1ccc(F)cc1 (stereo not drawn)	6.4*
CSC(SC)=C(C#N)C(=O)C1CC1	-1.5
Cc1ccc(NS(=O)(=O)c2cccs2)cc1	0.16
CN1CCN(C(=O)c2cnn3c2NC(c2ccc(Br)cc2)CC3C(F)(F)F)CC1 (stereo not drawn)	4.7*
CCN1C(=O)C2(/C(=C(/O)c3ccc4c(c3)CC(C)O4)C(=O)C(=O)N2CCCN(C)C)c2ccccc21 (stereo not drawn)	4.3*
CCCCN1C(=O)C2(/C(=C(/O)c3ccc(OC)cc3)C(=O)C(=O)N2CCOC)c2ccccc21 (stereo not drawn)	3.7*
COc1cc(CNCc2cc(Br)ccc2OC)cc(OC)c1	0.2
CCN1C(=O)CCN(C)c2ccccc21	-0.34
CCn1cc(C(=O)O)c(=O)c2cnc(N3CCN(C(=O)Nc4ccccc4)CC3)nc21	-0.82
CN(/N=C/c1ccc(O)cc1O)c1ncc(Cl)cc1C(F)(F)F	12*
S=C(NNc1ccccc1)c1ccccc1	5.2*
COc1ccccc1NC(=O)NC(N)=O	1.6
COc1ccc(Nc2nc(-c3ccccn3)cs2)cc1	6.4*
COC(=O)c1c(C)oc2ccc(NS(=O)(=O)c3ccc(Br)cc3)cc12	0.56
CCc1ncc(C(O)(c2ccccc2)c2cc(C)ccc2C)n1C (stereo not drawn)	1.3
CS(=O)(=O)Nc1csc2cc(C(F)(F)F)cc(Cl)c12	0.88
SMILES	Dicer inh
CCOc1ccc(NC(=S)NC(c2ccccc2)c2ccccc2)cc1	-0.48
O=C(O)c1ccc2nc(-c3ccccc3)c(-c3ccccc3)nc2c1	0.57
COC(=O)c1c(C)nc(C)c2c(=O)oc3ccccc3c12	0.08
N[C@@H](Cn1ccc(=O)c(O)c1)C(=O)O	0.82
CC(=O)Oc1ccc(C2OC(=O)C3(CCCCC3)C(=O)C2(C)C)cc1 (stereo not drawn)	0.25
O=C(Nc1cccc2cccnc12)c1cc2ccccc2o1	-1.1
Cc1onc(-c2ccccc2)c1C(=O)OCC(=O)c1ccccc1	2
COc1ccc(S(=O)(=O)Nc2cccnc2)c(C)c1C	1.1
C=CCN1C(=O)C(O)(CC(=O)c2ccc3c(c2)OCCO3)c2ccccc21 (stereo not drawn)	0.54
CCOC(=O)c1cnc(NNC(=O)c2ccc(F)cc2)nc1C(F)(F)F	1.1
CCSc1nncc(-c2ccccc2)n1	0.81
Brc1ccc2c(c1)CN(Cc1ccccc1)CO2	4.5*
O=S1(=O)CCC(S(=O)(=O)NCc2ccccc2)C1 (stereo not drawn)	-1.8
CC(=O)Oc1ccc2nc(-c3cccc(C)c3)oc(=O)c2c1	-0.23
Cc1ccc(-c2nc3cc(NC(=O)c4ccc([N+](=O)[O-])o4)ccc3o2)cc1	-0.19
CC(C)(C)c1cc2nc(-c3ccccc3)cc(=O)n2[nH]1	-1.1
FC(F)(F)c1ccc(C2Sc3ccccc3N=C3c4ccccc4CC32)cc1 (stereo not drawn)	-2.4
N=c1c(C(N)=O)cc2c(=O)n3ccccc3nc2n1Cc1ccccc1	5.4
CSc1nc(-c2ccccc2)nc(Nc2ccc(Cl)cc2Cl)c1C#N	-1.1
Cc1ccc(-c2cnc(NCc3cc(Br)ccc3F)n2C)cc1	3.6
O=C(COc1ccccc1)NC1C(=O)N2C(C(=O)O)=C(Cl)CSC12 (stereo not drawn)	-0.43
CCOc1ccc(Nc2cc(C)nc3ccc(OC)cc23)cc1	2.9
O=C(CSc1nnc(-c2ccccc2)c(-c2ccccc2)n1)N1CCc2ccccc21	-0.32
OC(c1cccc(C(F)(F)F)c1)c1cccc(C(F)(F)F)c1	0.45
CCOC(=O)C1=C(C)Nc2nnnn2C1c1cc(OC)ccc1OC (stereo not drawn)	1.6
SMILES	Dicer inh
CCOc1ccc(N2C(=O)C3ON(c4ccccc4)C(c4ccccc4O)C3(C)C2=O)cc1 (stereo not drawn)	-1.1
Cc1ccc(CNc2nc3ccccc3n2CCN2CCOCC2)cc1	1.6
O=C1c2ccccc2C(=O)C1(c1ccccc1)[N+](=O)[O-]	3.1*
CC(C)(C)N/C=C(\C#N)S(=O)(=O)c1ccc(Br)cc1	-0.63
COc1ccc(-c2nc3n(n2)C(c2cccc(OC)c2OC)C2=C(CC(C)(C)CC2=O)N3)cc1 (stereo not drawn)	2.3
O=C1C2C(c3ccc(Cl)cc3)OC3(C(=O)c4ccccc4C3=O)C2C(=O)N1c1ccc(F)cc1F (stereo not drawn)	6.1*
CCOC(=O)CNC(=O)c1ccccc1Cl	1.3
O=C1OC(Nc2ccc(C(F)(F)F)cc2Cl)c2ccccc21 (stereo not drawn)	-0.67
O=c1oc(COc2ccc(Cl)cc2Cl)nc2ccccc12	-0.37
